The panel holds about 83,000 compounds, 20% with a hit somewhere; the sample as a whole holds those more often.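 Results are percent growth after 48 hours of single-concentration exposure. 100 means growth as in untreated cells, lower positive values show inhibition; negative values down to -100 show cell death.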 Values without a mark were called inactive. Calls of active or inactive are those of the source. Rule for the calls: active = growth percent below 10; inactive = the rest.

The first test has as its system A498 renal. Kind of test: NCI-60 one-dose screen, 48 h (100 = growth as untreated, 0 = no growth, -100 = all killed). To be noted: 10 µM unless noted.
In the case of `CN(C)c1ccc2nc3ccc(=[N+](C)C)c([N+](=O)[O-])c-3sc2c1`, the growth is 68.5%.

As to `COc1cc(C(=O)/C=C/c2c(Cl)nc3sccn23)cc(OC)c1OC`, the growth is 88%.

For the compound `CNc1ccc(Nc2cccc(C)c2)c2c1C(=O)c1ccccc1C2=O`, the growth is 89.2%.

For the compound `Cc1cc(O)c(C2=NN(c3ccc(S(N)(=O)=O)cc3)C(c3ccccc3O)C2)cc1Cl` (centres undefined), the growth was 20.6%.

Take `CCN1C(=O)N(CC)C2Nn3c(s/c(=C4\C(=O)N(CCC(C)C)c5ccccc54)c3=O)=NC21` (centres undefined): the growth is 72.9%.

On to `C=C(C)[C@@H]1CC[C@]2(N=C=O)CC[C@]3(C)[C@H](CC[C@@H]4[C@@]5(C)Cc6c([nH]c7ccccc67)C(C)(C)[C@@H]5CC[C@]43C)[C@@H]12`, for which the growth was 137%.

With `O=C1CSC(c2c(Cl)cccc2Cl)N1c1nc(Cl)cc(=O)[nH]1` (centres undefined), the growth is 121%.

On to `COc1ccc(OC)c(/C=C/C(=O)N/N=C/c2ccccc2)c1`, for which the growth is 38.7%.

For the compound `Oc1ccc(-c2nc3ccc4[nH]ncc4c3c3c2CCCC3)c2cccnc12`, the growth was -25.7% (active).

Regarding `Cc1cc(O)c(C2=NN(c3ccc(S(N)(=O)=O)cc3)C(/C=C/c3ccccc3)C2)cc1Cl` (centres undefined), the growth is 39.9%.

Take `COc1ccc(C2=Nn3c(nnc3-c3cc(Cl)cc(Cl)c3Cl)SC2)cc1`: the growth is -11.3% (active).

For the compound `O=S(=O)(NCCCNc1cc(-c2c(-c3cccc(O)c3)nc3sccn23)ccn1)c1cccc2ccccc12`, the growth was 59%.

For `c1cc(-c2nnc(SSc3ncnc4nc[nH]c34)o2)ccn1`, the growth is 63%.

Turning to `CC[C@H](C)C(=O)O[C@H]1CCC=C2C=C[C@H](C)[C@H](CC[C@@H]3CC=CC(=O)O3)[C@H]21`, the growth is 97%.

As for `COc1cc(CCC[P+](c2ccccc2)(c2ccccc2)c2ccccc2)c(OC)c(OC)c1OC`, the growth was -6.09% (active).

On to `COc1ccc(C(=O)/C=C/c2sc(Cl)nc2Cl)cc1`, for which the growth was 93.2%.

As for `COc1ccc(C(=S)N2CCN(c3cccc(C)c3)CC2)cc1OC`, the growth was 86.4%.

Regarding `Cc1cc2nc3ccc(N=Nc4ccc(N(C)C)cc4)cc3n(-c3ccccc3)c-2cc1=N`, the growth was -46.9% (active).

On to `CC(=O)CC(c1cccs1)c1c(-c2ccccc2)[nH]c2ccccc12` (centres undefined), for which the growth is 84%.

For `COc1ccc(-n2c(N)c(-c3nc4ccccc4[nH]3)cc(C#N)c2=O)cc1`, the growth was 64%.

On to `Cc1ncc(C(=O)Nc2ccc(CN3CCN(C)CC3)c(C(F)(F)F)c2)cc1C#Cc1ccc(N)nc1`, for which the growth was -64.1% (active).

With `COC(=O)/C=C1\S/C(=N\Nc2ccc([N+](=O)[O-])cc2[N+](=O)[O-])N(C2CCCCC2)C1=O`, the growth is 63.1%.

Regarding `COc1c(B(O)O)cc(F)cc1-c1nc2ccc3[nH]ncc3c2c2c1CCCC2`, the growth is -67.9% (active).

In the case of `CCCCCCN1C(=O)/C(=c2\sc3n(c2=O)C2C(NN=3)N(CC)C(=O)N2CC)c2ccccc21` (centres undefined), the growth is -5.48% (active).

As for `S=c1nc(-c2ccccc2)oc(=NC2CCCCC2)n1C1CCCCC1`, the growth was 86.8%.

Turning to `CNC(=O)c1[nH]cc(-c2ccccc2)c1-c1cc(OC)c2c(c1OC)OCO2`, the growth is 95.4%.

Regarding `CCCCCCN(CCCCCC)c1ccc(/C=C2/SC(=O)NC2=O)c(C)c1`, the growth was 82.9%.

Take `CC(=O)OC[C@H]1OC(Sc2sc(C(=O)c3ccc(Br)cc3)c(N)c2-c2nc3ccccc3s2)[C@H](OC(C)=O)[C@@H](OC(C)=O)[C@H]1OC(C)=O` (some centres undefined): the growth is 36.1%.

Take `N#Cc1ccc(NC(=O)c2sc3nc4c(cc3c2N)C(=O)CCC4)cc1`: the growth is 79.6%.

With `NS(=O)(=O)c1ccc(-n2nc(-c3ccc(Cl)cc3)c3ccccc3c2=O)cc1`, the growth was 123%.

For the compound `COc1cccc(OC)c1C(=O)N[C@@H]1C(=O)N2[C@@H]1SC(C)(C)[C@@H]2C(=O)O`, the growth is 121%.

Take `N/C(=N\c1nc2ccccc2s1)NC(=O)Nc1cccc2ccccc12`: the growth was -10.8% (active).

On to `COc1ccc(/C=C/c2c(C(=O)/C=C/c3ccc(C(F)(F)F)cc3)c(C)nc3ccccc23)cc1`, for which the growth was -66.3% (active).

With `COc1c(B(O)O)cc(C)cc1-c1nc2ccc3[nH]ncc3c2c2c1CCCC2`, the growth is 49.2%.

With `COc1cc(C(=O)c2cc(C)c3[nH]c4ccc(O)cc4c3c2C)cc(OC)c1OC`, the growth is -12.7% (active).

Regarding `COc1ccc(/C=C/c2c(C(=O)/C=C/c3ccc(Cl)cc3)c(C)nc3ccccc23)cc1`, the growth was 39.6%.

In the case of `O=c1ccc(N=Nc2ccc([N+](=O)[O-])cc2)ccc1O`, the growth is 103%.

The next test deals with CCRF-CEM leukemia. The description is as above. To be noted: 10 µM unless noted.
In the case of `CN(C)c1ccc2nc3ccc(=[N+](C)C)c([N+](=O)[O-])c-3sc2c1`, the growth was 12.7%.

On to `COc1cc(C(=O)/C=C/c2c(Cl)nc3sccn23)cc(OC)c1OC`, for which the growth was 48.7%.

`CNc1ccc(Nc2cccc(C)c2)c2c1C(=O)c1ccccc1C2=O`: the growth is 102%.

On to `Cc1cc(O)c(C2=NN(c3ccc(S(N)(=O)=O)cc3)C(c3ccccc3O)C2)cc1Cl` (centres undefined), for which the growth is 12.9%.

In the case of `CCN1C(=O)N(CC)C2Nn3c(s/c(=C4\C(=O)N(CCC(C)C)c5ccccc54)c3=O)=NC21` (centres undefined), the growth is 57.1%.

For the compound `C=C(C)[C@@H]1CC[C@]2(N=C=O)CC[C@]3(C)[C@H](CC[C@@H]4[C@@]5(C)Cc6c([nH]c7ccccc67)C(C)(C)[C@@H]5CC[C@]43C)[C@@H]12`, the growth was 67.6%.

With `O=C1CSC(c2c(Cl)cccc2Cl)N1c1nc(Cl)cc(=O)[nH]1` (centres undefined), the growth was 67.3%.

With `COc1ccc(OC)c(/C=C/C(=O)N/N=C/c2ccccc2)c1`, the growth is 55.2%.

With `Oc1ccc(-c2nc3ccc4[nH]ncc4c3c3c2CCCC3)c2cccnc12`, the growth is 4.86% (active).

As to `Cc1cc(O)c(C2=NN(c3ccc(S(N)(=O)=O)cc3)C(/C=C/c3ccccc3)C2)cc1Cl` (centres undefined), the growth was 66.2%.

Take `COc1ccc(C2=Nn3c(nnc3-c3cc(Cl)cc(Cl)c3Cl)SC2)cc1`: the growth was 0.0891% (active).

On to `O=S(=O)(NCCCNc1cc(-c2c(-c3cccc(O)c3)nc3sccn23)ccn1)c1cccc2ccccc12`, for which the growth was 21.2%.

For `c1cc(-c2nnc(SSc3ncnc4nc[nH]c34)o2)ccn1`, the growth was 21.8%.

On to `CC[C@H](C)C(=O)O[C@H]1CCC=C2C=C[C@H](C)[C@H](CC[C@@H]3CC=CC(=O)O3)[C@H]21`, for which the growth was 6.89% (active).

As to `COc1cc(CCC[P+](c2ccccc2)(c2ccccc2)c2ccccc2)c(OC)c(OC)c1OC`, the growth was 65%.

Take `COc1ccc(C(=O)/C=C/c2sc(Cl)nc2Cl)cc1`: the growth is 12.3%.

As to `COc1ccc(C(=S)N2CCN(c3cccc(C)c3)CC2)cc1OC`, the growth is 74%.

As for `Cc1cc2nc3ccc(N=Nc4ccc(N(C)C)cc4)cc3n(-c3ccccc3)c-2cc1=N`, the growth is -47.3% (active).

Regarding `CC(=O)CC(c1cccs1)c1c(-c2ccccc2)[nH]c2ccccc12` (centres undefined), the growth was 92.6%.

As to `COc1ccc(-n2c(N)c(-c3nc4ccccc4[nH]3)cc(C#N)c2=O)cc1`, the growth is 98.3%.

For `Cc1ncc(C(=O)Nc2ccc(CN3CCN(C)CC3)c(C(F)(F)F)c2)cc1C#Cc1ccc(N)nc1`, the growth was 18.6%.

With `COC(=O)/C=C1\S/C(=N\Nc2ccc([N+](=O)[O-])cc2[N+](=O)[O-])N(C2CCCCC2)C1=O`, the growth is 17.9%.

Take `COc1c(B(O)O)cc(F)cc1-c1nc2ccc3[nH]ncc3c2c2c1CCCC2`: the growth is 10.9%.

Turning to `CCCCCCN1C(=O)/C(=c2\sc3n(c2=O)C2C(NN=3)N(CC)C(=O)N2CC)c2ccccc21` (centres undefined), the growth was 37.8%.

With `S=c1nc(-c2ccccc2)oc(=NC2CCCCC2)n1C1CCCCC1`, the growth was -6.7% (active).

Regarding `CNC(=O)c1[nH]cc(-c2ccccc2)c1-c1cc(OC)c2c(c1OC)OCO2`, the growth is 108%.

In the case of `CCCCCCN(CCCCCC)c1ccc(/C=C2/SC(=O)NC2=O)c(C)c1`, the growth is 73%.

With `CC(=O)OC[C@H]1OC(Sc2sc(C(=O)c3ccc(Br)cc3)c(N)c2-c2nc3ccccc3s2)[C@H](OC(C)=O)[C@@H](OC(C)=O)[C@H]1OC(C)=O` (some centres undefined), the growth is 85.5%.

Consider `N#Cc1ccc(NC(=O)c2sc3nc4c(cc3c2N)C(=O)CCC4)cc1`, for which the growth was 99.8%.

On to `NS(=O)(=O)c1ccc(-n2nc(-c3ccc(Cl)cc3)c3ccccc3c2=O)cc1`, for which the growth was 70.3%.

With `COc1cccc(OC)c1C(=O)N[C@@H]1C(=O)N2[C@@H]1SC(C)(C)[C@@H]2C(=O)O`, the growth was 99.8%.

Consider `N/C(=N\c1nc2ccccc2s1)NC(=O)Nc1cccc2ccccc12`, for which the growth was 12.2%.

Take `COc1ccc(/C=C/c2c(C(=O)/C=C/c3ccc(C(F)(F)F)cc3)c(C)nc3ccccc23)cc1`: the growth is 7.64% (active).

For the compound `COc1c(B(O)O)cc(C)cc1-c1nc2ccc3[nH]ncc3c2c2c1CCCC2`, the growth is 35.1%.

For `COc1cc(C(=O)c2cc(C)c3[nH]c4ccc(O)cc4c3c2C)cc(OC)c1OC`, the growth is 15.5%.

In the case of `COc1ccc(/C=C/c2c(C(=O)/C=C/c3ccc(Cl)cc3)c(C)nc3ccccc23)cc1`, the growth was 5.29% (active).

Consider `O=c1ccc(N=Nc2ccc([N+](=O)[O-])cc2)ccc1O`, for which the growth was 34.5%.

The values above are taken from PubChem BioAssay (NCI).
